# Gal4-VP16 FLuc = Gal4-VP16 reporter inhibition counter-screen | Drosophila S2 Gal4-VP16 UAS-luciferase, luminescence, 20 h | Potency, µM (highest dose often 53.6 µM), for inactives: at the top dose activity, negative = inhibition, hits mostly inhibitors | 3.5% of 310,000 active | AID 2546;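 note: Gal4-VP16 expression switched on by copper sulfate through the metallothionein promoter; nearly all actives have a fitted effect of over 50% in size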
# Tau fluor cs = counter-screen for tau fibril formation inhibitors. tau K18 P301L Alexa594 fluorescence, heparin fibrillization. Potency, µM (doses to about 57.7 µM), for the others: at the top dose activity change, negative = decrease. 0.93% of 280,000 active; note: nearly all actives have a fitted effect of over 55% in size
#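 Human K18 P301L tau (15 uM unlabeled plus 0.24 uM Alexa 594-labeled, final) in 100 mM sodium acetate pH 7 was mixed with compound and 20 uM heparin and incubated 6 hr at 37 C.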
# Tau FP inhib = blocks human tau fibril formation measured by polarization; 0.39% of 280,000 active; K18 P301L tau heparin fibrillization, Alexa594 FP, 6 h; Potency, µM (series often up to 57.7 µM), inactives show at the highest dose activity, negative = inhibition, most hits filed as inhibitors; P10636; note: nearly all actives have a fitted effect of over 55% in size
# Target sequence (P10636 561-689 P618L limits assumed): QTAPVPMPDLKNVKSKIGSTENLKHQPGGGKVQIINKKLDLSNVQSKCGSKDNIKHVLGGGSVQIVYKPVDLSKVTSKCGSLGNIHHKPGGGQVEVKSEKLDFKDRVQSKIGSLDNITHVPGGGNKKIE
#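 Steps: dispense K18 P301L tau (15 uM plus 0.24 uM Alexa 594 tracer, final) in pH 7 sodium acetate; add compound; add heparin (20 uM final); incubate 6 hr, 37 C; add ThT (30 uM final); after 1 hr ambient, read FP.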
# Tau fibril ThT = inhibitors of human tau fibril formation, thioflavin T binding; P10636; recombinant tau K18 P301L, heparin-induced fibrillization, ThT fluorescence; Potency, µM (highest dose often 57.4 µM), without a hit: at the highest dose activity, negative = inhibition, actives largely listed as inhibitors; 2.1% of 270,000 active; AID 1460; note: nearly all actives have a fitted effect of over 55% in size
#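 Using a mix of unlabeled (15 uM) and Alexa 594-labeled (0.24 uM) tau K18 P301L, heparin-triggered fibrillization over 6 hr at 37 C was scored by ThT fluorescence.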
# RORgamma inh = ROR gamma (mouse) transcription inhibition; P51450; Drosophila S2 Gal4-RORgamma UAS-luciferase reporter, 20 h; Potency, µM (doses to about 53.6 µM), for the others: top-dose activity change, negative = inhibition, most hits filed as inhibitors; 5.4% of 310,000 active; AID 2551; note: nearly all actives have a fitted effect of over 60% in size
# Target sequence (P51450 whole entry, looked up, the tested form may be a part): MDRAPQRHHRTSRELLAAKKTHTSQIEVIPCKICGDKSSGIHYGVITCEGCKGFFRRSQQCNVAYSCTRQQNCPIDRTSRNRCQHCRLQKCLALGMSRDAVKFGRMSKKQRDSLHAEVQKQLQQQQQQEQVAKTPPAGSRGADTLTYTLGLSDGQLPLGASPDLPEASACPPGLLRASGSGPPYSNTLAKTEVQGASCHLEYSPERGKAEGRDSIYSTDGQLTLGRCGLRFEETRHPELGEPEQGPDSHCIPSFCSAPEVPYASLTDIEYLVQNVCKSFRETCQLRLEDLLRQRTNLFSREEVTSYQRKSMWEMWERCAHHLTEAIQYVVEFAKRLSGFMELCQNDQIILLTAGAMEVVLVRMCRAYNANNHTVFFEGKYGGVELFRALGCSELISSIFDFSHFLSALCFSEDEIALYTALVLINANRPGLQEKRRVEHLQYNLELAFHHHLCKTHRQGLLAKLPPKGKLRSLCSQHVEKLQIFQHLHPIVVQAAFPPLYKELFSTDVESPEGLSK
#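 Read-out: Photinus luciferase luminescence; inhibitors lower reporter signal. Insect Schneider cells with Gal4-ROR gamma fusion under metallothionein promoter, UAS reporter; 700 uM final copper sulfate induction, 20 hr, ambient temperature.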
# Active calls of the source: *; ? = inconclusive; . = no result shown; [ ] = another dose, or the depositor's remark. Only some compounds are listed: those with a hit (about 7.3% of all), similar ones and a draw of the others. Calls come from the whole dose curve; as a rule, active = well fitted curve in the direction sought with a large enough effect; inconclusive = small, poorly fitted or top-dose-only effect, or another doubt; inactive = no such curve, though single readings can be large; an effect the other way counts as inactive or inconclusive. % is set by controls: 0 for no effect and ±100 for the full control effect; potency is the fitted concentration of half-maximal effect.
SMILES,Gal4-VP16 FLuc,Tau fluor cs,Tau FP inhib,Tau fibril ThT,RORgamma inh
Cc1cc(C)c(NC(=O)Cc2csc(C)n2)c(Cl)c1,.,-4%,-3%,-5%,.
CCOC(=O)C(NC(=O)c1cccc(Cl)c1)(OCc1ccc(F)cc1)C(F)(F)F (configuration not stated),20µM*,2%,4%,14%,?
CCc1cc2c(=O)c(-c3ccc4c(c3)OCCO4)c(C)oc2cc1OS(C)(=O)=O,20µM*,-19%,2%,-16%,-4%
Cc1cc(C)c[n+](C2=C([O-])c3ccccc3C(=O)/C2=N\S(=O)(=O)c2cccs2)c1,-2%,-3%,7%,2%,32%
O=c1[nH]c2cc3ccccc3cc2nc1C(F)(F)F,7%,-19%,-12%,?,0%
Cc1ccc(NC(=S)N(Cc2ccccc2)C(C)C)cc1,?,-14%,?,-10%,10µM*
C=CCNc1sc(C(=O)c2ccccc2)c(N)c1-c1nc2ccccc2s1,16µM*,-4%,-7%,-7%,4.5µM*
COc1ccc(N2C(=O)C(C)C(Cc3ccc(C)cc3)C2=O)cc1 (configuration not stated),-2%,.,.,.,28%
O=C(O)CSCC(=O)Nc1ccc(-c2nc3ccccc3s2)cc1,-22%,-13%,-9%,-10%,?
Cc1ccc(-c2nnc(C3CCN(S(=O)(=O)c4ccc(C)c(C)c4)CC3)o2)cc1,.,-22%,-7%,?,.
Cc1ccc(-n2c(-c3ccccc3)c[n+]3c2CCc2ccccc2-3)c(C)c1,7.1µM*,7%,0%,-2%,?
Cc1ccc(/C=N/NC(=O)c2ccco2)s1,-7%,-3%,-8%,-2%,?
N#Cc1cc2c([nH]c1=S)CCCC2,-3%,-7%,-13%,?,-13%
Cc1cc(Sc2ncnc(N)c2[N+](=O)[O-])ncn1,4.5µM*,?,-2%,?,3.5µM*
CCC1CN(C(=O)N2CCC(C(=O)N3CCN(c4ccc(F)cc4)CC3)CC2)c2ccccc2O1 (configuration not stated),.,2.5µM*[quencher],-2%,10%,.
CCOc1ccc(C(=O)NN2C(=S)NC(C)(C)C=C2C)cc1,-2%,0%,-1%,-4%,-34%
Cc1cccc(-c2nsc(SCC(=O)N3CCCC3)n2)c1,?,-10%,-3%,-17%,7.1µM*
CC(=O)N/N=C/c1ccc([N+](=O)[O-])o1,3.5µM*,.,.,.,?
CSc1nnc(C)c(/C=C/Nc2ccc(Cl)cc2)n1,-7%,-30%,8%,16µM*,8%
CC(C)=Cc1oc2ccc([N+](=O)[O-])cc2c1N1CCOCC1,23%,-5%[2.34 µM],-4%[2.34 µM],3%,5%
O=C(N/N=C/c1cc([N+](=O)[O-])ccc1O)c1cc(-c2ccccc2)nc2ccccc12,4µM*,?,11%,?,3.2µM*
Cc1ccc(-c2nnc(Nc3ccc(Br)cc3)c3ccccc23)cc1S(=O)(=O)N1CCOCC1,.,-17%,-29%,13%,.
O=C(Nc1ccc(N2CCCC2)cc1)c1ccc(Br)o1,4%,?,8%,8.9µM*,0%
CCOc1ccccc1Nc1nc(-c2ccc(C)cc2)c(CC(=O)O)s1,.,-19%,?,?,.
O=C(Nc1ccc(Cl)cc1)Nc1ccc2c(c1)N1CCN=C1S2,-9%,14µM*[quencher],-11%,-15%,8%
SMILES,Gal4-VP16 FLuc,Tau fluor cs,Tau FP inhib,Tau fibril ThT,RORgamma inh
CC(C)Cc1nc2ccccc2n1CCc1ccccc1,?,-9%,4%,-6%,8.9µM*
COCCn1c(=O)c(-c2cccs2)nc2cnc(Oc3ccc(OC)cc3)nc21,-1%,.,.,.,14%
Cc1nn(-c2ccccc2)c2sc(C(=O)Nc3cccc(Br)c3)cc12,.,?,7.9µM*,?,.
CCOc1ccccc1NC(=S)NCC1CCCO1 (configuration not stated),?,12%,7%,9%,11µM*
CC(C)CN1C(=O)c2ccccc2C1(O)Cc1ccccc1 (configuration not stated),20µM*,-11%,-1%,4%,?
CCOc1ccc(NC(=S)NN2C(C)CCCC2C)cc1 (configuration not stated),8.9µM*,2%,-3%,1%,2.2µM*
CC(C)c1ccc(-c2noc(SCC(=O)N(C)c3ccc(F)cc3)n2)cc1,.,-18%,3%,?,.
CCCCC(=O)NC(=S)Nc1c(C)cc(Br)cc1C,?,-12%,-8%,-13%,5.6µM*
CCOc1ccccc1C(=O)N/N=C/c1ccoc1,0%,.,.,.,-10%
CCN(CC)c1ccc(NC(=O)c2ccccc2)cc1S(=O)(=O)Nc1ccccc1OC,-8%,-11%,10%,-10%,7%
COc1ccc(OC)c(CCNC(=O)Cn2sc3nc(C)cc(C)c3c2=O)c1,-7%,-29%,?,11µM*,-1%
CCOC(=O)c1sc(Nc2nc3c(OC)cccc3s2)cc1C,?,8%,6%,5%,?
CCn1c(SC(C)C(=O)O)nc2sc3c(c2c1=O)CCC3 (configuration not stated),7.1µM*,-18%,-12%,-17%,5.6µM*
CCc1ccc2occ(CC(=O)N(Cc3ccccc3)C3CCS(=O)(=O)C3)c2c1 (configuration not stated),.,-17%,-1%,-10%,.
COc1ccc(C(=O)/C=C/c2ccc(C)cc2)c(OC(=O)c2ccc([N+](=O)[O-])cc2)c1,3%[0.365 µM],?,9%,3.5µM*,-18%
Cc1ccc(C(=O)O)cc1N1C(=O)c2cccc3c([N+](=O)[O-])ccc(c23)C1=O,6.3µM*,.,.,.,7.9µM*
COC(=O)N[C@@H](c1cccc(F)c1)C(C(C)=O)C(=O)OC (some centres not stated),-1%,-1%,-1%,0%,8%
O=C(O)c1ccc(S(=O)(=O)N[C@H](Cc2c[nH]c3ccccc23)C(=O)O)cc1,-10%,.,.,.,-19%
N=C1/C(=C/c2coc3ccccc3c2=O)C(=O)N=C2SC(c3ccco3)=NN12,3%,-19%,-10%,?,11%
COc1cccc2sc(Nc3nc(-c4ccncc4)cs3)nc12,-14%,?,-3%,?,13µM*
COc1cccc(CN2C(=O)c3ccccc3Sc3ccc(C(=O)NCCc4ccc(Cl)cc4)cc32)c1,.,?,?,-5%,.
CCOc1cc(NC(=S)NC)c(OCC)cc1NC(=O)c1ccc(OC)cc1,?,-21%,8%,-15%,10µM*
